Bioassay records deposited in PubChem BioAssay by National Center for Advancing Translational Sciences (NCATS).
ALDH1A1 block = ALDH1A1 (human) enzyme inhibition; P00352; Purified ALDH1A1, NADH fluorescence, propionaldehyde substrate; Potency, µM (series often up to 75.3 µM), most hits filed as inhibitors; 7.3% of 220,000 active; active = well fitted inhibition curve with a large enough effect, not every such curve was filed as active; inconclusive = small, poorly fitted or top-dose-only effect, or another doubt; inactive = no such curve, though single readings can be large or run the other way
Tau fibril FP = tau fibrillization inhibition (FP) | K18 P301L tau heparin fibrillization, Alexa594 FP, 6 h | Potency, µM (titrated, usually from 57.7 µM), most hits filed as inhibitors | 0.39% of 280,000 active | P10636 | AID 1468; also: nearly all actives have a fitted effect of over 55% in size
Target sequence (P10636 561-689 P618L limits assumed): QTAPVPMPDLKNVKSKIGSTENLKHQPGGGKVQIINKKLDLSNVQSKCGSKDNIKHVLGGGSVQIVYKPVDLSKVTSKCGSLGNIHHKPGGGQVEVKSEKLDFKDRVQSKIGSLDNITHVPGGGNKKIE
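Steps: dispense K18 P301L tau (15 uM plus 0.24 uM Alexa 594 tracer, final) in pH 7 sodium acetate; add compound; add heparin (20 uM final); incubate 6 hr, 37 C; add ThT (30 uM final); after 1 hr ambient, read FP.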
NPSR antag = neuropeptide S receptor (human) antagonism, cAMP. Q6W5P4. CHO-NPSR cells, cAMP TR-FRET, antagonist mode. Potency, µM (highest dose often 38.3 µM), usual class: inhibitors. 1% of 220,000 active. AID 1461; also: nearly all actives have a fitted effect of over 50% in size
Tau ThT inhib = blocks human tau fibril formation measured by thioflavin T; recombinant tau K18 P301L, heparin-induced fibrillization, ThT fluorescence; P10636; Potency, µM (top dose mostly 57.4 µM), hits mostly inhibitors; 2.1% of 270,000 active; also: nearly all actives have a fitted effect of over 55% in size
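Fibril formation assay: tau K18 P301L at 15 uM with trace Alexa 594 label, heparin inducer 20 uM, pH 7 sodium acetate buffer, 37 C for 6 hr; endpoint ThT signal.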
Tau fluor counter = counter-screen for tau fibril formation inhibitors. tau K18 P301L (four-repeat tau fragment) Alexa594 fluorescence, heparin fibrillization. Potency, µM (doses to about 57.7 µM). 0.93% of 280,000 active; also: nearly all actives have a fitted effect of over 55% in size
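Human K18 P301L tau (15 uM unlabeled plus 0.24 uM Alexa 594-labeled, final) in 100 mM sodium acetate pH 7 was mixed with compound and 20 uM heparin and incubated 6 hr at 37 C.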
HPGD block = HPGD (human) dehydrogenase inhibition. P15428. purified HPGD, NADH fluorescence kinetic, PGE2 substrate. Potency, µM, most hits filed as inhibitors. 4.3% of 150,000 active. AID 894; active = well fitted inhibition curve with a large enough effect, not every such curve was filed as active; inconclusive = small, poorly fitted or top-dose-only effect, or another doubt; inactive = no such curve, though single readings can be large or run the other way
Target sequence (P15428 whole entry, looked up): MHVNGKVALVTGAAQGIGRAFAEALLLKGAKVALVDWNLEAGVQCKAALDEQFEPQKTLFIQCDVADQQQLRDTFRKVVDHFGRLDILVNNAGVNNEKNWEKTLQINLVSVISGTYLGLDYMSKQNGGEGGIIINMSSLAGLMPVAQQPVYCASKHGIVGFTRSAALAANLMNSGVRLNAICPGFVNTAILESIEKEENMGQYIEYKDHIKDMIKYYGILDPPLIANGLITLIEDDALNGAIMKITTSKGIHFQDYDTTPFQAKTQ
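NADH formation kinetics: reaction with 30 uM PGE2 and 1 mM NAD+ (final), 20 nM enzyme, Tris-HCl pH 8 with Tween 20, after 15 min compound preincubation at room temperature. Fluorescence change, last versus first of five reads.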
Of the large screens only hits and unclear results are named; the others gave an inactive call; [ ] = another dose, or the depositor's remark. Rows were chosen to be rich in hits. Some 9.5% of all compounds tested hit in one or more screens of this group. Unless noted, calls follow the shape of the dose curve; as a rule, active = well fitted curve in the direction sought with a large enough effect; inconclusive = small, poorly fitted or top-dose-only effect, or another doubt; inactive = no such curve, though single readings can be large; an effect the other way counts as inactive or inconclusive.

O=C(O)CN1CCN(Cc2ccccc2F)C1=O	none (no result: HPGD block)
COc1ccc(CCNC(=O)c2cnc3sc(N4CCC(C)CC4)nn3c2=O)cc1OC	none (no result: ALDH1A1 block, NPSR antag, HPGD block)
Cc1cc(NS(=O)(=O)c2ccc(NC(=O)c3ccc(Br)o3)cc2)nc(C)n1	ALDH1A1 block inconclusive (no result: HPGD block)
c1ccc2cc(NCNc3ccc4ccccc4c3)ccc2c1	ALDH1A1 block inconclusive (no result: Tau fibril FP, NPSR antag, Tau ThT inhib, Tau fluor counter)
O=C(CCn1nnc(-c2cccs2)n1)N1CCc2ccccc2C1	ALDH1A1 block 28µM, Tau ThT inhib inconclusive, HPGD block 16µM
CC(CCc1ccccc1)NC(=O)CN1CCN(c2ccc(O)cc2)CC1 (stereo unspecified)	ALDH1A1 block 8.9µM (no result: HPGD block)
COC(=O)C(=C/C(C)=C/c1cccnc1)C(=O)OC	Tau ThT inhib inconclusive (no result: HPGD block)
Cc1nc(SCC(=O)Nc2c(C)n(C)n(-c3ccccc3)c2=O)n[nH]1	ALDH1A1 block 14µM
O=C1OC(c2ccccc2)=C/C1=C/N1CCOCC1	ALDH1A1 block 7.9µM
COc1ccc(-c2[nH]ncc2N=Nc2cc(C)cc(C)c2)cc1	Tau fibril FP inconclusive, Tau ThT inhib inconclusive, Tau fluor counter inconclusive (no result: HPGD block)
Cc1ccc(NS(=O)(=O)c2ccc(Cl)c(C(=O)Nc3ccccc3-c3nc4ccccc4[nH]3)c2)cc1C	Tau fibril FP 14µM, Tau ThT inhib inconclusive, Tau fluor counter inconclusive, HPGD block inconclusive
CCOc1cc(C2Nc3cccc4cccc(c34)N2)ccc1O	ALDH1A1 block 20µM, Tau fibril FP inconclusive, Tau ThT inhib 6.3µM, Tau fluor counter 5µM[quencher]
CCc1nc(SCc2cccnc2)c2c(=O)n(C)c(=O)n(C)c2n1	none
Cc1nnc(SCc2ccccc2)c2cc3sccc3n12	Tau fibril FP inconclusive, Tau ThT inhib 22µM (no result: ALDH1A1 block, NPSR antag, HPGD block)
NC(=O)C1CCN(C2=C(NS(=O)(=O)c3ccc(Cl)cc3)C(=O)c3ccccc3C2=O)CC1	Tau fibril FP inconclusive, Tau ThT inhib 16µM, Tau fluor counter inconclusive (no result: ALDH1A1 block, HPGD block)
Nc1nonc1C(=O)N/N=C/c1ccc(-c2cccc(C(=O)O)c2)o1	ALDH1A1 block inconclusive, Tau ThT inhib inconclusive (no result: HPGD block)
Cc1ccc2[nH]c(=O)c(CN(Cc3cccs3)S(=O)(=O)c3ccc4c(c3)OCCO4)cc2c1	ALDH1A1 block 25µM, Tau fibril FP inconclusive
COc1cc(O)c2c(=O)cc(-c3ccccc3)oc2c1	Tau ThT inhib inconclusive
Cc1cccc(CC(=O)Nc2cc(=O)n(C)c(=O)n2C)c1	ALDH1A1 block inconclusive
O=C(COC(=O)c1ccc2c(c1)S(=O)(=O)N=C1CCCCCN12)NCc1cccs1	ALDH1A1 block 14.1µM (no result: HPGD block)
CCOc1ccc(OCc2cccc(C(=O)N3CCCCCC3)c2)cc1	ALDH1A1 block 35µM (no result: HPGD block)
CSc1ccc(S(=O)(=O)Nc2ccc3c4c(cccc24)CC3)cc1	ALDH1A1 block inconclusive, Tau fluor counter inconclusive
C[C@@H]1/C=C\CC(=O)OC[C@H]2O[C@@H](C=C[C@@H]2O)[C@H](C)/C=C\CC(=O)OC1	none (no result: NPSR antag, HPGD block)
Cc1csc(NC(=O)c2ccc(C)c([N+](=O)[O-])c2)n1	ALDH1A1 block inconclusive, HPGD block 28µM
COC(=O)/C=c1/sc2nc3ccccc3n2c1=O	ALDH1A1 block 10µM, Tau fibril FP inconclusive, Tau ThT inhib inconclusive, HPGD block 7.9µM
Brc1cccc(-c2nnn3c2nc(N2CCCCC2)c2ccccc23)c1	none (no result: ALDH1A1 block, NPSR antag, HPGD block)
CS(=O)(=O)N1CCc2cc(-c3csc(NC(=O)Cc4cccs4)n3)ccc21	ALDH1A1 block 13µM, NPSR antag inconclusive, Tau fluor counter inconclusive
CC12CC[C@@H]3c4ccc(OP(=O)(O)O)cc4CCC3C1CCC2=O (stereo partly specified)	none (no result: Tau fibril FP, NPSR antag, Tau ThT inhib, Tau fluor counter)
CC(=O)c1sc(NC(=O)C(C)(C)C)nc1C	none
COc1cccc(NC(=O)Nc2cccs2)c1	ALDH1A1 block inconclusive, Tau ThT inhib inconclusive, Tau fluor counter inconclusive
